# Screening results as filed in PubChem BioAssay.
# SW480 rereplic = DNA re-replication induction in SW480 cells. SW480 DNA re-replication, Hoechst DNA content imaging, 48 h. hit rate 1.8% among 340,000. Potency, µM (titrated, usually from 46.1 µM), without a hit: top-dose re-replication activation, most hits filed as activators; also: potency is read from the fitted curve at half-maximal effect; % of control where 0% means no effect; nearly all actives have a fitted effect of over 55% in size
#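 Per well, 250 cells were exposed to pinned compound for 48 hr. Nuclear DNA was visualised with Hoechst (40 min, 37 C) and total object intensity recorded by fluorescence scanning.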
# KB-V1 cytotox = KB-V1 MDR subline cytotoxicity. AID 1347076. Potency, µM (titrated, usually from 46.1 µM), usual class: cytotoxic. KB-V1 MDR cells viability, CellTiter-Glo, 72 h. hit rate 3.4% among 400,000; also: potency is read from the fitted curve at half-maximal effect; % is scaled to controls: 0 for no effect and ±100 for the full control effect; nearly all actives have a fitted effect of over 60% in size
#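 qHTS viability screen in drug-selected KB-V1 MDR cells: 72 h compound treatment at 37 degrees C, ATP luminescence end point.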
# KB-3-1 cytotox = kills parental KB-3-1 adenocarcinoma cells; AID 1347075; KB-3-1 viability, CellTiter-Glo ATP luminescence, 72 h; hit rate 1.4% among 400,000; Potency, µM (top dose mostly 46.1 µM), most hits filed as cytotoxic; also: potency is read from the fitted curve at half-maximal effect; % is scaled to controls: 0 for no effect and ±100 for the full control effect; nearly all actives have a fitted effect of over 60% in size
#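 Parental KB-3-1 adenocarcinoma cells in phenol-red-free DMEM with 10% FBS were pin-treated with compounds at several concentrations, incubated 72 h at 37 °C, and viability read by CellTiter-Glo luminescence; concentration-effect curves were fitted after normalization.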
# IL-1B inflam inh = inhibitors of inflammasome signaling (IL-1 beta secretion) | hit rate 4.7% among 360,000 | AID 743279 | activity change, % at 57.5 µM | THP-1 LPS/ATP IL-1B secretion, AlphaLISA, 16 h; active compounds read low; in the data active = activity change below about -50%; inconclusive = mostly about -30% to -49%; also: % is scaled to controls: 0 for no effect and ±100 for the full control effect
#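 THP-1 cells pretreated 1 hr with compounds (up to 57.5 uM final), then stimulated with LPS (250 ng/mL final) plus ATP (1.25 mM final); secreted IL-1B measured by AlphaLISA after 16 hr, decreased signal indicating inhibition.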
# MCF10A rereplic = inducers of DNA re-replication in MCF 10A breast cells | MCF 10A DNA re-replication, Hoechst nuclear intensity, 48 h | Potency, µM (doses to about 46.1 µM), for inactives: at the top dose activity, positive = re-replication, usual class: activators | hit rate 2.9% among 350,000 | AID 624296; also: potency is read from the fitted curve at half-maximal effect; % of control where 0% means no effect; nearly all actives have a fitted effect of over 50% in size
# Active calls of the source: *; i = inactive; ? = inconclusive; / = not tested or not shown; ! = repeats disagree. Compounds with a hit are over-represented: about 9.9% of the library has one in this group of screens. Unless noted, calls follow the shape of the dose curve; as a rule, active = well fitted curve in the direction sought with a large enough effect; inconclusive = small, poorly fitted or top-dose-only effect, or another doubt; inactive = no such curve, though single readings can be large; an effect the other way counts as inactive or inconclusive.
SMILES,SW480 rereplic,KB-V1 cytotox,KB-3-1 cytotox,IL-1B inflam inh,MCF10A rereplic
Cc1ccc(C)c(OCCC(=O)OCC(=O)Nc2ccc(Cl)cn2)c1,18µM*,i,i,43,-1%
COc1cccc(NC(=O)CSc2nc3ccc(NC(=O)c4cccs4)cc3s2)c1,/,i,i,/,/
CN1CCN(c2nc(-c3ccncc3)nc3ccccc23)CC1,?,?,i,-57*,?
O=C(NNc1ccccc1)OCc1ccccc1,/,i,i,-18,/
CN(C)c1ccc(C#Cc2ccc3cc(CCO)oc(=O)c3c2)cc1,?,i,i,24,12µM*
CC(C)c1ccc(NC(=O)N2CCc3nc(NCc4cccc(Oc5ccccc5)c4)ncc3C2)cc1,/,?,?,0,/
CC(=O)c1ccc(NC(=O)C(=O)c2cn(CC(=O)N3CCCCC3)c3ccccc23)cc1,-4%,i,i,15,-7%
O=C(NCc1nnnn1-c1ccc(F)cc1)c1ccc2ccccc2c1,/,i,i,-18,/
COc1ccc(S(=O)(=O)N2CCN(C(=O)c3ccc4ccccc4n3)CC2)cc1,-9%,?,i,-19,7%
CCc1nn(-c2ccccc2)c2c1-c1cc(OC)c(OC)cc1C1(N2)C(=O)Nc2ccccc21 (stereo not given),?,?,i,-4,21µM*
CCOc1ccc(CCNC(=O)Cn2nc(C)c3c(C)n(-c4ccccc4)nc3c2=O)cc1OCC,-11%,i,i,-2,-4%
Cc1ccc2nc(NC(=O)C3CCN(S(=O)(=O)c4cccs4)CC3)sc2c1,9%,4.6µM*,?,-76*,2%
CC(=O)N(Cc1c(C)nn(-c2ccccc2)c1Cl)c1ccc(Cl)cc1,-5%,?,i,17,14%
CN(C(=O)CSc1nc2ccccc2n1CC(=O)N(C)C1CCCCC1)c1ccccc1,/,i,i,/,/
Cc1ccc(C(=O)OC(C)C(=O)NC2CCCCC2C)s1 (stereo not given),-5%,21µM*,i,-9,6%
O=C(NC1CCCCC1)C(c1ccccc1)N(C(=O)c1cccs1)c1ccc2c(c1)OCO2 (stereo not given),1.3µM*,?,i,-14,-6%
COc1ccc(C(=O)Nc2cccc(C(=O)OCc3cc(=O)n4nc(C5CC5)sc4n3)c2)cc1,/,?,i,/,/
O=C(NCC1CCCCC1)C1CCN(C(=O)NC2CCCCC2)CC1,2%,16µM*,i,18,1%
CN(C1CCCCC1)S(=O)(=O)c1ccc2c(c1)c(=O)c(C(=O)NCc1ccccc1Cl)cn2C,/,i,?,/,/
COC(=O)c1ccc(CCc2cc(O)c(Br)cc2O)cc1,?,i,?,-79*,?
N#C/C(=N\Nc1ccccc1Cl)C(=O)c1ccccc1,-2%,?,15µM*,-13,14%
CCOC(=O)C1=C(O)C(=O)NC(c2ccccc2)=C(OCC)C1,?,i,?,11,-3%
COc1ccc(NC(=O)C2CCN(S(=O)(=O)c3ccc4c(c3)CCCC(=O)N4)CC2)cc1Cl,/,i,i,/,/
C=C1CCN(c2ccc(C(=O)NCc3ccc(C)cc3)cc2[N+](=O)[O-])CC1,-1%,i,i,-63*,-4%
CC1(C)Cc2ccccc2C(/C(=N\Nc2cccc(Cl)c2)C(N)=O)=N1,-5%,i,?,-54*,?
SMILES,SW480 rereplic,KB-V1 cytotox,KB-3-1 cytotox,IL-1B inflam inh,MCF10A rereplic
CCC(NC(=O)c1ccc([N+](=O)[O-])cc1[N+](=O)[O-])c1ccccc1 (stereo not given),16%,i,i,24,-6%
C=CCn1c(SCC(=O)N2CCc3ccccc3C2)nc2sc(CC)cc2c1=O,-1%,i,i,-2,15%
O=C(Nc1ccc(F)cc1)C(Sc1nc2ccccc2[nH]1)c1ccccc1 (stereo not given),?,?,?,-54*,12µM*
CCCCC(=O)NC(c1ccc(N(CC)CC)cc1)c1ccc2cccnc2c1O (stereo not given),?,?,4.6µM*,136,?
COc1ccc(S(=O)(=O)N2CCC(C(=O)NCCOc3ccccc3F)CC2)cc1OC,-2%,23µM*,i,8,-4%
Cc1ccc(N=Nc2ccc(O)c3ncccc23)cc1,1.2µM*,i,?,2,?
CN(C)c1cccc(-c2nnc(SCCCC#N)o2)c1,-5%,21µM*,i,-19,2%
C(=Nc1ccc(/C=C/c2ccnc3ccccc23)cc1)c1cccs1,/,i,?,/,/
CN(Cc1ccc(F)cc1)C(=O)c1cccc(OCc2ccccc2)c1,-2%,?,i,-54*,8%
Cc1nnc(SCC(=O)Nc2ncc(Cc3ccc(F)cc3)s2)n1N,0%,?,i,0,1%
O=C(COC(=O)C1CCCCC1)NCc1ccc(Cl)cc1,-1%,i,i,-5,-6%
CCCCNC(=O)c1cn(C)c2ccc(S(=O)(=O)N3CC(C)CC(C)C3)cc2c1=O (stereo not given),-22%,i,?,-7,0%
C[C@@H]1C(c2ccccc2)=NN(c2ccccc2)[C@H]1C(=O)N1CCOC1=O,?,i,i,-19,9%
COCCN(CC(=O)Nc1cccc(C)c1C)C(=O)C1(c2ccc(Cl)cc2)CCC1,-12%,i,i,-53*,79%
O=C(NCCCN1CCN(Cc2ccccc2)CC1)C1CCN(S(=O)(=O)N2CCC3(CC2)OCCO3)CC1,-18%,i,i,1,4%
CCN1C=CC(=C2C(=O)c3ccccc3C2=O)C=C1,-6%,8.2µM*,15µM*,?,5%
O=C(Nc1cc(Cl)cc(Cl)c1)N1CCCC1,-1%,i,i,-10,12%
CNc1oc(-c2ccccc2Cl)nc1C#N,-5%,21µM*,?,-4,3%
COc1ccc(S(=O)(=O)Nc2cccc(-c3ccc4nncn4n3)c2)cc1,3.5µM*,?,5.8µM*,27,5.8µM*
CN(Cc1cnn(Cc2ccccc2)c1)C(=O)CN=C1NS(=O)(=O)c2ccccc21,-7%,i,i,-15,2%
O=C(Nc1cccc(/C=C/c2nc3ccccc3c(=O)[nH]2)c1)c1ccccc1Cl,?,i,?,-52*,?
COc1ccccc1NC(=O)Nc1nnc(C(C)c2ccccc2)s1 (stereo not given),?,i,i,84,23µM*
COc1cc(C)c(CN2CCN(CC(=O)Nc3ccccc3C(=O)NC3CC3)CC2)cc1OC,-19%,i,i,?,3%
